# From the supplement of paper PMC3334620
# The full ranking holds about 33,000 sequences; the median of “E-score (-0.5 to 0.5)” is about -0.016, and the highest 2% start at about 0.32. The sample as a whole holds a higher share of the highest values than the screen did.
# Biological target: T1, Stp1 (UniProt B3LFK1)
# T1 sequence: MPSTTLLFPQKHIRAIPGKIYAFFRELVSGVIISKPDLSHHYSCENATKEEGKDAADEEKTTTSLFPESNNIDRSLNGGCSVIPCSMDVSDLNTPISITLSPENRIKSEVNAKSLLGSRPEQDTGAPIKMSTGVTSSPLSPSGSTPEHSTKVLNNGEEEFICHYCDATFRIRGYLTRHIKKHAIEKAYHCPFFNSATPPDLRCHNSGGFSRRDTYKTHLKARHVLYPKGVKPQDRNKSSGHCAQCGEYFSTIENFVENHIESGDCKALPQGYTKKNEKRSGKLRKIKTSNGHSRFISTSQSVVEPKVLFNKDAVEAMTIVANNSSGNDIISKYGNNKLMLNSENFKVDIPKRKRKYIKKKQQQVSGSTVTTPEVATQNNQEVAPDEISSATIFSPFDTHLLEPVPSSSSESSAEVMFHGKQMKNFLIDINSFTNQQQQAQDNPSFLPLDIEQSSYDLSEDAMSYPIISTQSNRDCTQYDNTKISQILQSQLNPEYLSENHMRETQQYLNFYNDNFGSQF
# Assay: PBM E-score (8-mer binding enrichment) (E-score (-0.5 to 0.5)); higher = stronger / more preferred TF binding
# Details: protein concentration: 200 nM; construct: GST-full length
# Summary of the method: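 GST-tagged yeast TFs (full-length or DNA-binding domain) were made by PURExpress in vitro transcription/translation and applied at about 100-200 nM to universal all-10-mer Agilent arrays. The arrays were made double-stranded by primer extension, on fresh or once-stripped slides. Bound protein was detected with fluorescent anti-GST, and scans were normalised with masliner. Each ungapped eight-base word, pooled with its reverse complement, received an E-score (modified Wilcoxon-Mann-Whitney statistic) from the Universal PBM Analysis Suite.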
row,Sequence,PBM E-score
1,AACAACCA,0.0647
2,GACCAGCC,-0.259
3,CAACCAGA,0.0587
4,GCAATGGC,-0.116
5,AGAACCTA,-0.109
6,CGGGCACA,-0.106
7,CATCGCGG,0.0513
8,CCCTTGTA,-0.178
9,AACGATTG,0.0458
10,CCCGGCAG,-0.227
11,TCCGGCAA,-0.00549
12,AACGGCCA,0.214
13,CATTAAAA,0.245
14,AAAGGCAG,0.172
15,TCTCGGCA,0.045
16,AGGGCGAC,0.015
17,AAAGCCGA,-0.0141
18,CCGAACGA,-0.0055
19,ATCCTAGC,-0.102
20,ACGCCGAT,0.23
21,CTGGCCCC,-0.311
22,AATCTTCG,0.196

row,Sequence,PBM E-score
1,ACGGCTTC,0.417
2,GGCCGTAC,0.424
3,ACTGGCAT,-0.0932
4,CTACGGCC,0.126
5,ACGTGCCG,0.39
6,GTGAGCAC,-0.066
7,ATGCCGTA,0.478
8,CTCGCGGA,-0.0275
9,CTTCTAAA,0.168
10,CGGAAACA,-0.0866
11,GGGCATTA,0.139
12,AGCACCAC,-0.134
13,AGACCAAT,-0.0691
14,AGCCTTGC,0.325
15,CGCGGCGA,0.451
16,GAAACGAC,0.0801
17,ATCGGCTA,-0.108
18,GAGATTAC,-0.0779
19,CCGTTCCA,0.243
20,CATATGGG,-0.035
21,GCACGGGC,0.19
22,CTGCCAGC,-0.204

row,Sequence,PBM E-score
1,ATAGCGCC,0.357
2,GCGGCGCC,0.484
3,GGAGATAC,-0.0561
4,CACCCACC,-0.192
5,GTTGGCAA,0.0689
6,CGCCTTTC,0.354
7,GCCTCTAA,0.0553
8,AATAAATG,0.219
9,CGATTAGA,0.083
10,CCATACGG,0.395
11,ATTCTTCG,0.00242
12,CTTGGTTC,0.197
13,AAGGCGAG,-0.158
14,ACGGGTGC,0.105
15,AGACACAA,0.154
16,GTCGCGGA,-0.0678
17,CCCGGCCG,-0.152
18,GCGGCTCA,0.461
19,ACGGGTTG,-0.0319
20,CTATGGTA,-0.0844
21,CGGCGTAA,0.39
22,ACCAAGTG,-0.0911

row,Sequence,PBM E-score
1,AATGCCAC,0.293
2,GTCGACTA,0.157
3,ACGCCACA,0.295
4,CGGCGACA,0.369
5,ACACGCCG,0.351
6,ACGCCGAG,0.0836
7,CAGAGCCC,-0.0943
8,CACCGTGA,-0.114
9,AAAGCACT,-0.0405
10,ACCGCAGC,-0.119
11,ACGCGGAC,0.0606
12,AGCGCAAA,-0.0739
13,AAAGCACG,0.0591
14,CCCGGTTA,-0.0439
15,GATACGGA,0.285
16,AACGCACG,0.36
17,GGCCGCGA,-0.0392
18,AAAGTATC,0.118
19,GCGGCACA,0.463
20,AGAATCTC,-0.0977
